An excerpt weighted towards active compounds, which were near 14% of everything screened.
HCV inhibitor: inhibitors of hepatitis C virus infection | AID 651820 | Potency, µM (highest dose often 41.8 µM), for the others: at the highest dose activity change, negative = inhibition, usual class: inhibitors | 340,000 tested, 3.4% active | Huh7.5.1 HCVcc-Cre infection, luciferase reporter, 44 h; also: potency is read from the fitted curve at half-maximal effect
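1,000 cells/well; 4 h culture; + compound; + HCVcc-Cre (~0.5 moi); 44 h; luciferase substrate, RT 15 min; read 15 sec.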
Pf growth 96h: P. falciparum growth inhibition at 96 hours. Potency, µM (doses to about 28.7 µM), for inactives: at the top dose activity change, negative = inhibition, hits mostly inhibitors. AID 504834. 320,000 tested, 6.9% active. P. falciparum luciferase reporter growth, 96 h; also: potency is read from the fitted curve at half-maximal effect
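96 h incubation, 37 C, 5% CO2, of luciferase-reporter P. falciparum-infected RBCs (2% hematocrit, 0.05% parasitemia final) with test compounds; endpoint luminescence.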
Pf growth 48h: inhibits P. falciparum growth in the first generation, 48 h | P. falciparum luciferase growth in erythrocytes, 48 h | Potency, µM (titrated, usually from 28.7 µM), without a hit: top-dose activity change, negative = inhibition, usual class: inhibitors | 310,000 tested, 5.9% active | AID 504832; also: potency is read from the fitted curve at half-maximal effect
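Luciferase-expressing P. falciparum in infected erythrocytes (2% hematocrit, 0.1% parasitemia final) in RPMI 1640/0.5% Albumax were exposed to compound for 48 hours at 37 C, 5% CO2; growth read as luminescence.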
MARV entry inh: inhibitors of Marburg virus binding or cell entry; Marburg virus pseudotyped entry inhibition, cell reporter; Potency, µM (highest dose often 37.8 µM), without a hit: at the top dose activity change, negative = inhibition, actives largely listed as inhibitors; 300,000 tested, 1.8% active; AID 540276; calls by dose curve; tested in HEK293 cells; also: potency is read from the fitted curve at half-maximal effect
Lassa entry inh: inhibitors of Lassa virus binding or cell entry; Lassa virus pseudotype entry inhibition, cell reporter; Potency, µM (titrated, usually from 37.9 µM), without a hit: at the top dose activity change, negative = inhibition, actives largely listed as inhibitors; 300,000 tested, 1.2% active; calls by dose curve; tested in HEK293 cells; also: potency is read from the fitted curve at half-maximal effect; nearly all actives have a fitted effect of over 50% in size
HCMV antiviral: blocks human cytomegalovirus replication | HFF cells, HCMV-luciferase reporter, 72 h; active compounds read low | activity change, negative = inhibition, % at 57.5 µM | 410,000 tested, 4.5% active; in the data active = activity change below about -60%; inconclusive = no clear call, values can overlap the other calls; inactive = above about -39%
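HFF cells seeded 16 h at 37C, treated with compounds, infected with luciferase-reporter HCMV at MOI 1 PFU/cell; luciferase read at 72 h post infection, normalized to buffer-only and Salinomycin controls.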
An asterisk follows results filed as active; ? = inconclusive; . = no result shown; [ ] = dose if it differs, or a comment. Unless noted, calls follow the shape of the dose curve; as a rule, active = well fitted inhibition curve with a large enough effect; inconclusive = small, poorly fitted or top-dose-only effect, or another doubt; inactive = no such curve, though single readings can be large or run the other way. % is scaled to controls: 0 for no effect and ±100 for the full control effect.

SMILES	HCV inhibitor	Pf growth 96h	Pf growth 48h	MARV entry inh	Lassa entry inh	HCMV antiviral
CCC(CO)Nc1nc2ccc(Cl)cc2c2ccccc12 (stereo not drawn)	4µM*	?	-48%	?	?	?
O=C(Nc1ccc(CSc2ccccc2)cc1)c1ccco1	-17%	67%	16%	.	.	-84*
CC(C)/C=C/C(=O)N1CCC(N2CCC(C(=O)NCC3CCCO3)CC2)CC1 (stereo not drawn)	.	.	.	.	.	8
CCOC(=O)C1(C)CCCN(C(=O)c2cc(OC)c(OC)c(OC)c2)C1 (stereo not drawn)	.	.	.	.	.	-17
CCC(C)C(=O)Nc1nc(C)c(-c2csc(Nc3cc(Cl)ccc3OC)n2)s1 (stereo not drawn)	?	15µM*	10µM*	.	.	?
CCOC(=O)c1cnc(Nc2nc3ccccc3o2)nc1CSc1ncccn1	-1%	.	.	10%	?	.
CC(=O)c1c(C)[nH]c(C(=O)NCCc2cccc(C)c2)c1C	?	.	55%	-29%	-25%	89
COc1ccccc1NC(=O)N1CCN(c2ccc(F)cc2)CC1	-13%	2.3µM*	-21%	10%[46.1 µM]	9%	-17
O=C(CSc1nc(-c2ccccc2)cs1)NCCCN1CCCC1=O	14%	.	.	.	.	7
CNc1ccc(/C=C/C(=O)c2ccc(C)cc2)cc1[N+](=O)[O-]	-19%	12µM*	9%	?	-16%	-9
Cc1ccc(S(=O)(=O)N2CCOCC2)cc1C(=O)Nc1ccncc1	6%	-19%	-9%	.	.	11
COc1ccc(CNc2ncnc3c2[nH]c2cc(OC)c(OC)cc23)cc1	?	1.7µM*	2.1µM*	?	-2%[46.1 µM]	-9
CN(C)S(=O)(=O)c1ccc(Nc2nc(C3CC3)nc3c2nnn3Cc2ccccc2Cl)cc1	?	?	-12%	-34%	?	-79*
CC(=O)c1ccc(OCCCC(=O)NCCc2ccccc2)cc1	-2%	?	3%	.	.	37
O=C(Cn1ncc2c3ccccc3n(Cc3ccc(Cl)cc3)c2c1=O)NCc1cccs1	.	.	.	4%[46.1 µM]	17%[46.1 µM]	1
COc1ccc(/C=C/c2nc(C#N)c(N3CCC(C)CC3)o2)cc1OC	.	.	.	3%[46.1 µM]	2%[46.1 µM]	-14
CCCCOc1ccc(C(=O)N2CCC(C)CC2)cc1	7%	.	26%	30%	?	-28
CN(CC(=O)NCCc1ccc(S(N)(=O)=O)cc1)Cc1c(F)cccc1Cl	-4%	-5%	-20%	0%[46.1 µM]	.	2
CCNC(=O)C1(C)CCCN(Cc2ccc(-c3ccccc3)o2)C1 (stereo not drawn)	.	.	.	.	.	36
CC(C)(C)c1cc(C(=O)NC2CC2)n(Cc2ccc(F)cc2)n1	16%	?	?	?	?	-3
Cn1c(=O)c2ncn(CC(=O)Nc3cc(C(F)(F)F)ccc3N3CCOCC3)c2n(C)c1=O	?	?	?	14%	-2%	59
Cc1ccccc1OCCOC(=O)c1c(-c2ccccc2)noc1C	-24%	?	12µM*	?	?	4
CCOc1ccc(CNS(=O)(=O)c2ccc(-c3coc(C)n3)cc2)cc1OC	.	.	.	.	-17%[46.1 µM]	-29
CCCCCCCN(C(=O)CCl)c1cccc(C)c1	13µM*	?	-14%	3%	8%	-86*
CCOC(=O)C1=C[C@@H](C(C)(C)C)N(S(=O)(=O)c2ccc(C)cc2)[C@H]1c1ccc(OC)cc1	.	.	.	.	.	-64*
SMILES	HCV inhibitor	Pf growth 96h	Pf growth 48h	MARV entry inh	Lassa entry inh	HCMV antiviral
Cc1ccc(S(=O)(=O)N(Cc2ccccc2)c2ccccc2C(=O)NCc2ccco2)cc1	?	5.9µM*	10µM*	?	?	-19
COc1ccc(S(=O)(=O)N2CCN(C(=O)CCOc3ccccc3)CC2)cc1OC	-7%	-17%	?	.	.	0
O=Cc1cnc(N2CCN(Cc3ccccc3)CC2)s1	17%	-2%	17%	12%[46.1 µM]	-15%[46.1 µM]	-64*
COc1cccc(OCc2cc(C(=O)N(C)Cc3nc(C)cs3)no2)c1	-2%	6.6µM*	9%	-16%	?	59
CCCCOCCOC(=O)C1OC1(C)c1ccccc1 (stereo not drawn)	.	.	.	.	.	-9
Cc1ccc(-c2nc3ccc(Br)cn3c2CC(C)(C)C)cc1	.	.	.	.	.	4
C/C=C/c1ccc(OCC(=O)Nc2cc(S(=O)(=O)N3CCOCC3)ccc2N2CCCC2)c(OC)c1	10µM*	?	13µM*	?	?	?
COCCCn1cnn2c(=O)c3ccccc3nc2c1=O	.	.	.	.	.	20
COc1ccc(CNc2nc3ccccc3n2CCN2CCCCC2)cc1	-20%	?	-30%[5.75 µM]	?	-9%[46.1 µM]	-7
C#CCN(C[C@H]1[C@H](OC(=O)NCc2ccco2)[C@H](OC(=O)NCc2ccco2)C[C@H]2C(=O)N(c3ccccc3)C(=O)[C@@H]12)S(=O)(=O)c1ccc(C)cc1	.	.	.	.	.	7

Screening data as filed in PubChem.
